Results: the supplement of paper PMC10412459

Tested on: K562 SF3B1 K700E vs K562 SF3B1 WT
Experiment: surviving fraction ratio K562 SF3B1 K700E / K562 SF3B1 WT (each relative to DMSO); higher = less selective killing of SF3B1 K700E cells
Details: 5 days
Procedure: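 Drug-sensitivity screen of an in-house 80-compound library in isogenic K562 SF3B1 K700E versus SF3B1 WT cells. 250 cells/well in 384-well plates were exposed 24 h after seeding to 0.5-1000 nM compound for 5 days, and viability was read by CellTiter-Glo. Surviving fraction is relative to DMSO, and the value is the ratio of surviving fraction in K700E to WT cells; the paper calls ratio <0.6 with P<0.01 selective.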

Row | Compound | surviving fraction ratio K562 SF3B1 K700E / K562 SF3B1 WT (0.5nM) | surviving fraction ratio K562 SF3B1 K700E / K562 SF3B1 WT (1nM) | surviving fraction ratio K562 SF3B1 K700E / K562 SF3B1 WT (5nM) | surviving fraction ratio K562 SF3B1 K700E / K562 SF3B1 WT (10nM) | surviving fraction ratio K562 SF3B1 K700E / K562 SF3B1 WT (50nM) | surviving fraction ratio K562 SF3B1 K700E / K562 SF3B1 WT (100nM) | surviving fraction ratio K562 SF3B1 K700E / K562 SF3B1 WT (500nM) | surviving fraction ratio K562 SF3B1 K700E / K562 SF3B1 WT (1000nM)
1 | C[C@H](CN(C)C)Oc1nc(Nc2cc3cccc(Cl)c3cn2)cnc1C#N | 0.863 | 0.781 | 0.786 | 0.781 | 0.826 | 0.784 | 0.497 | 0.442
2 | CCCCCCCCCCCCCCCC(=O)Nc1ccn([C@@H]2O[C@H](CO)[C@@H](O)[C@@H]2C#N)c(=O)n1 [Sapacitabine] | 0.952 |  | 0.99 |  | 0.729 |  | 1.27 | 
3 | Nc1ncn([C@H]2C[C@H](O)[C@@H](CO)O2)c(=O)n1 [decitabine] | 0.733 | 0.724 | 0.773 | 0.665 | 0.964 | 0.894 | 1.13 | 1.36
4 | C[C@]12CC[C@H](O)CC1=CC[C@@H]1[C@@H]2CC[C@]2(C)C(c3cccnc3)=CC[C@@H]12 | 1.04 | 0.918 | 0.91 | 0.915 | 0.899 | 1.01 | 0.995 | 0.937
5 | CC/C(=C(\c1ccc(O)cc1)c1ccc(OCCN(C)C)cc1)c1ccccc1 [4-OH-tamoxifen] | 0.874 | 0.875 | 0.857 | 0.778 | 1 | 0.923 | 0.884 | 0.993
6 | CO[C@H]1C[C@@H]2CC[C@@H](C)[C@@](O)(O2)C(=O)C(=O)N2CCCC[C@H]2C(=O)O[C@H]([C@H](C)C[C@@H]2CC[C@@H](OCCO)[C@H](OC)C2)CC(=O)[C@H](C)/C=C(\C)[C@@H](O)[C@@H](OC)C(=O)[C@H](C)C[C@H](C)/C=C/C=C/C=C/1C [everolimus] | 0.697 | 0.655 | 0.712 | 0.806 | 0.702 | 0.697 | 0.824 | 0.967
